Measured values reported in PubChem BioAssay (NCATS).
Inconclusive results are not listed. The source made the active and inactive calls. Calls come from the whole dose curve; as a rule, active = well fitted curve in either direction with a large enough effect (not every such curve was filed as active); inconclusive = small, poorly fitted or top-dose-only effect, or another doubt; inactive = flat fitted curve, though single readings scatter.

Assay: Stat Signaling Pathway (AID 446);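 note: ME-180 cervical cancer cells given 40 pM IL-6 alongside compound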
Conditions: ME-180 SIE beta-lactamase reporter, IL-6 stimulated, 5 h; at 17.2 µM (top of the series) unless noted
Summary of the method: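 ME-180 SIE-bla cells; overnight plating; cpd + IL-6 40 pM, 5 h, 37 C; LiveBLAzer 2.5 h RT; 460/530 nm emission ratio. Normalized to 300 pM IL-6 and 125 nM JAK inhibitor controls.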
% is set by controls: 0 for no effect and ±100 for the full control effect.

activity, negative = inhibition, inactive:
CCOC(=O)c1c(C)[nH]sc1=S -4.25%
CN1C(=O)N(c2ccccc2)C(Nc2nncs2)C1(C)C (stereo not drawn) -1.47%
Cc1cc2c(c(=O)n1Cc1cccnc1)C(c1ccccc1)C(C#N)=C(N)O2 (stereo not drawn) -17%
CC(NC(=O)Nc1cccnc1)(C(F)(F)F)C(F)(F)F -3.14%
COc1ccc[nH]c1=O 3.09%
Cc1c2c([n+]3n1CCC3)CC(C)(C)CC2=O 11.2%
CC(=O)C1=C(O)C(=O)N(Cc2cccnc2)C1c1ccccc1Cl (stereo not drawn) 1.82%
O=C(NCCCn1ccnc1)C(Cc1ccccc1)N1C(=O)c2ccccc2C1=O (stereo not drawn) 5.97%
S=c1[nH]nc(-c2ccccc2)n1Cc1ccccc1 6.25%
CCOC(=O)c1c(CN2CCCCC2)oc2ccc(OC)cc12 0.706%
COC(=O)CC1=NC(=O)CS1 12.3%
c1ccc(OCc2nn3c(C4CCCCC4)nnc3s2)cc1 8.07%
COc1ccc(C(=O)c2ccc(N3CCOCC3)cc2)c(OC)c1 1.25%
C/C(=N\O)c1c(C)c2ccccc2n1C 4.84%
CC1(C)Cc2c(c(-c3ccccc3)nc3[nH][nH]c(=O)c23)CO1 12.3%
O=C1OC(Nc2ccc(Br)cn2)c2ccccc21 (stereo not drawn) 3.14%
Cc1nnc2n(-c3ccccc3)c(=O)c3c4c(sc3n12)COC(C(C)C)C4 (stereo not drawn) 4.52%
O=C1CC(c2ccccc2)n2nc(N3C(=O)c4ccccc4C3=O)nc2N1 (stereo not drawn) -7.82%
